Compounds without any hit were thinned out: in the full panel of roughly 79,000, 15% have a hit. Active and inactive are the calls of the source. No stated cut-off is given here; in the data, active means growth inhibition above about 70%; inactive means the rest.
Tests used:
[1] = NCI Yeast Anticancer Drug Screen. Data for the rad52 strain (AID 147);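 further: 0% = growth of vehicle-treated control cultures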; details: S. cerevisiae rad52 mutant growth inhibition, stronger effect = higher value
How it was run: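 Screen used a yeast mutant impaired in DNA repair. After compound exposure, growth was measured. Values reflect inhibition compared with vehicle-treated cells.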

[2] = NCI Yeast Anticancer Drug Screen. Data for the wt1 strain (AID 149);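 further: 0% = growth of vehicle-treated wt1 cultures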; details: S. cerevisiae wt1 strain (SPY 50644) growth inhibition, stronger effect = higher value
How it was run: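 Compounds are added to wt1 yeast cultures. Growth is then measured. Inhibition is expressed relative to vehicle-treated controls.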

[3] = NCI Yeast Anticancer Drug Screen. Data for the rad50EPP+ strain (AID 151);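 further: 0% = growth of vehicle-treated control cultures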; details: S. cerevisiae rad50 mutant strain, stronger effect = higher value
How it was run: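 Exposing the rad50EPP+ strain to each compound, growth was compared with vehicle-only cultures to give inhibition.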

[4] = NCI Yeast Anticancer Drug Screen. Data for the rad50 strain (AID 155);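 further: 0% = growth of vehicle-only cultures of the same strain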; details: S. cerevisiae rad50 strain growth inhibition, stronger effect = higher value
How it was run: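 Inhibition values express reduced yeast growth in compound-treated cultures relative to vehicle-treated controls.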

[5] = NCI Yeast Anticancer Drug Screen. Data for the mec2-1 strain (AID 157); details: S. cerevisiae mec2-1 strain, stronger effect = higher value
How it was run: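 Readout is yeast growth inhibition, normalised to vehicle-treated controls, in the mec2-1 strain exposed to compound.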

[6] = NCI Yeast Anticancer Drug Screen. Data for the rad14 strain (AID 159);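 further: 0% = growth of vehicle-treated control cultures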; details: S. cerevisiae rad14 strain growth inhibition, stronger effect = higher value
How it was run: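 A mutant yeast strain defective in DNA damage repair is treated with compound; inhibition of its growth is scored against untreated, vehicle-exposed cultures.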

[7] = NCI Yeast Anticancer Drug Screen. Data for the sgs1 mgt1 strain (AID 161);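 further: 0% = growth of cultures given vehicle only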; details: S. cerevisiae sgs1 mgt1 strain, stronger effect = higher value
How it was run: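 Yeast cells carrying a defined DNA-repair defect were exposed to test compounds. Growth inhibition was measured relative to vehicle-treated controls.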

[8] = NCI Yeast Anticancer Drug Screen. Data for the CLN2oe strain (AID 163);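 further: 0% = growth of vehicle-only control cultures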; details: S. cerevisiae CLN2oe strain, stronger effect = higher value
How it was run: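 Values reflect how much compound exposure reduced yeast growth, referenced to vehicle-exposed cells. Assay organism is a strain with a defined genetic change affecting cell-cycle control.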

[9] = NCI Yeast Anticancer Drug Screen. Data for the cln2 rad14 strain (AID 165);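 further: 0% = growth equal to vehicle treated cultures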; details: S. cerevisiae cln2 rad14 strain, stronger effect = higher value
How it was run: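 Relative to vehicle controls, growth inhibition of compound-treated cln2 rad14 yeast was recorded.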

[10] = NCI Yeast Anticancer Drug Screen. Data for the bub3 strain (AID 167); details: S. cerevisiae bub3 mutant strain, stronger effect = higher value
How it was run: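 Steps: expose the mutant yeast strain to compound; grow alongside vehicle-treated cultures; measure growth; express inhibition against the vehicle cultures.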

[11] = NCI Yeast Anticancer Drug Screen. Data for the wt2 strain (AID 169);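 further: 0% = growth of vehicle-treated yeast cultures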; details: S. cerevisiae wt2 strain growth inhibition, stronger effect = higher value
How it was run: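 Values express reduction in yeast growth under compound treatment, referenced to vehicle-treated cells.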

[12] = NCI Yeast Anticancer Drug Screen. Data for the mlh1 strain (AID 171);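 further: 0% = growth of vehicle-treated control cultures of the same strain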; details: S. cerevisiae mlh1 strain growth inhibition, stronger effect = higher value
How it was run: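 Steps: expose the defined-mutant yeast strain to compound; expose a parallel culture to vehicle; measure growth; express compound effect as inhibition relative to the vehicle culture.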

[13] = NCI Yeast Anticancer Drug Screen. Data for the sgs1 strain (AID 173);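 further: 0% = growth of vehicle-only control cultures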; details: S. cerevisiae sgs1 mutant, stronger effect = higher value
How it was run: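 Treat defined-mutant yeast with compound; measure growth; calculate inhibition relative to vehicle-treated cells.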

[14] = NCI Yeast Anticancer Drug Screen. Data for the mlh1 rad18 strain (AID 175); details: S. cerevisiae mlh1 rad18 strain growth inhibition, stronger effect = higher value
How it was run: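 Test agents were incubated with a yeast strain of defined genotype (DNA damage repair defect). Inhibition of growth was derived by comparison with vehicle-exposed cultures.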

[15] = NCI Yeast Anticancer Drug Screen. Data for the rad18 strain (AID 177); details: S. cerevisiae rad18 mutant growth inhibition, stronger effect = higher value
How it was run: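 A genetically defined yeast mutant impaired in DNA damage repair was treated with test compounds, then its growth was measured against cultures receiving vehicle alone.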

[16] = at 5.0 µM (retest, dose inferred, filed as 0.5)
[17] = at 50.0 µM (retest, dose inferred, filed as 5.0)

Measured: growth inhibition

COc1cc(CNc2ccc(C(C)C)cc2)cc(OC)c1OC
inactive: [1]; at 1.2 µM 21% | [1]; at 3.7 µM 3% | [1]; at 11.0 µM -17% | [1]; at 33.0 µM 13% | [2]; at 1.2 µM 1% | [2]; at 3.7 µM 15% | [2]; at 11.0 µM 7% | [2]; at 33.0 µM -8% | [2]; at 100.0 µM 56% | [3]; at 1.2 µM -4% | [3]; at 3.7 µM -6% | [3]; at 11.0 µM 5% | [3]; at 33.0 µM 26% | [3]; at 100.0 µM 28% | [4]; at 1.2 µM 13% | [4]; at 3.7 µM 0% | [4]; [16] -1% | [4]; at 11.0 µM -2% | [4]; at 33.0 µM -19% | [4]; [17] -3% | [4]; at 50.0 µM 32.5% | [5]; at 1.2 µM 8% | [5]; at 3.7 µM -8% | [5]; [16] -42% | [5]; at 11.0 µM -4% | [5]; at 33.0 µM -25% | [5]; [17] 1% | [5]; at 50.0 µM 25.4% | [5]; at 100.0 µM 59% | [6]; at 1.2 µM -6% | [6]; at 3.7 µM -17% | [6]; at 11.0 µM -31% | [6]; at 33.0 µM -50% | [7]; [16] -7% | [7]; [17] 25% | [7]; at 50.0 µM 64% | [8]; at 1.2 µM -12% | [8]; at 3.7 µM -19% | [8]; at 11.0 µM -28% | [8]; at 33.0 µM -50% | [8]; at 100.0 µM -4% | [9]; [16] 6% | [9]; [17] 24% | [9]; at 50.0 µM 6.85% | [10]; at 1.2 µM -13% | [10]; at 3.7 µM -22% | [10]; [16] 13% | [10]; at 11.0 µM -26% | [10]; at 33.0 µM -6% | [10]; at 50.0 µM 65.2% | [11]; at 1.2 µM -1% | [11]; at 3.7 µM -26% | [11]; at 11.0 µM -9% | [11]; at 33.0 µM -20% | [11]; at 100.0 µM 69% | [12]; at 1.2 µM -2% | [12]; at 3.7 µM -21% | [12]; at 11.0 µM -15% | [12]; at 33.0 µM -20% | [13]; at 1.2 µM 26% | [13]; at 3.7 µM 23% | [13]; at 11.0 µM 21% | [13]; at 33.0 µM 11% | [14]; [16] -11% | [14]; [17] 32% | [14]; at 50.0 µM 55.7% | [15]; at 1.2 µM 4% | [15]; at 3.7 µM 9% | [15]; at 11.0 µM -5% | [15]; at 33.0 µM 9% | [15]; at 100.0 µM 64%
active: [1]; at 100.0 µM 78% | [4]; at 100.0 µM 73% | [6]; at 100.0 µM 72% | [10]; [17] 78% | [10]; at 100.0 µM 71% | [12]; at 100.0 µM 76% | [13]; at 100.0 µM 84%

CCC(=O)N(c1ccccc1)C(C)CN1CCC(O)(c2cccc(C(F)(F)F)c2)CC1 (stereo unspecified)
active: [1]; at 100.0 µM 83% | [4]; at 100.0 µM 76% | [6]; at 100.0 µM 97% | [8]; at 100.0 µM 73% | [10]; at 100.0 µM 89% | [11]; at 100.0 µM 96% | [12]; at 100.0 µM 91% | [13]; at 100.0 µM 94%
inactive: [1]; at 1.2 µM 0% | [1]; at 3.7 µM 4% | [1]; at 11.0 µM 13% | [1]; at 33.0 µM 27% | [2]; at 1.2 µM 2% | [2]; at 3.7 µM 6% | [2]; at 11.0 µM 11% | [2]; at 33.0 µM 22% | [2]; at 100.0 µM 46% | [3]; at 1.2 µM -3% | [3]; at 3.7 µM -3% | [3]; at 11.0 µM -1% | [3]; at 33.0 µM -2% | [3]; at 100.0 µM -1% | [4]; at 1.2 µM -2% | [4]; at 3.7 µM -7% | [4]; [16] 21% | [4]; at 11.0 µM 3% | [4]; at 33.0 µM 26% | [4]; [17] 4% | [4]; at 50.0 µM 62.3% | [5]; at 1.2 µM 0% | [5]; at 3.7 µM 7% | [5]; [16] -2% | [5]; at 11.0 µM 17% | [5]; at 33.0 µM 23% | [5]; [17] 10% | [5]; at 50.0 µM 10.2% | [5]; at 100.0 µM 57% | [6]; at 1.2 µM 6% | [6]; at 3.7 µM 18% | [6]; at 11.0 µM 48% | [6]; at 33.0 µM 68% | [7]; [16] -4% | [7]; [17] 41% | [7]; at 50.0 µM 68.2% | [8]; at 1.2 µM 2% | [8]; at 3.7 µM 1% | [8]; at 11.0 µM 13% | [8]; at 33.0 µM 41% | [9]; [16] 7% | [9]; [17] 43% | [9]; at 50.0 µM 18.6% | [10]; at 1.2 µM 1% | [10]; at 3.7 µM 3% | [10]; [16] 4% | [10]; at 11.0 µM 17% | [10]; at 33.0 µM 49% | [10]; [17] 51% | [10]; at 50.0 µM 65.2% | [11]; at 1.2 µM 0% | [11]; at 3.7 µM 5% | [11]; at 11.0 µM 16% | [11]; at 33.0 µM 44% | [12]; at 1.2 µM 2% | [12]; at 3.7 µM 6% | [12]; at 11.0 µM 17% | [12]; at 33.0 µM 44% | [13]; at 1.2 µM 2% | [13]; at 3.7 µM 10% | [13]; at 11.0 µM 20% | [13]; at 33.0 µM 60% | [14]; [16] -3% | [14]; [17] 37% | [14]; at 50.0 µM 38.9% | [15]; at 1.2 µM 3% | [15]; at 3.7 µM 9% | [15]; at 11.0 µM 25% | [15]; at 33.0 µM 31% | [15]; at 100.0 µM 69%
